# Hit rate of the full screen: of about 1,300 compounds, about 240 (18%) were called active. Roughly 8% stayed inconclusive and do not appear here. How the calls were made is not given here. The list is a sample of the results. Measured potencies and affinities stand elsewhere.
# Test: HepG2 cell cytotoxicity, dose response, cytotoxicity control, cherry-picked samples (AID 1159577)
# Details: HepG2 cytotoxicity counterscreen, plate reader; series mostly up to 19.5 µM
row,Compound,outcome
1,N#Cc1cccc(-c2ccc(C3[C@@H]4CN(C(=O)C5CCC5)C[C@H]3N4)cc2)c1 (some centres undefined),inactive
2,O=C(C1CC1)N1C[C@@H]2N[C@H](C1)C2c1ccc(-c2cccc(F)c2)cc1 (some centres undefined),inactive
3,C[C@@H]1CN([C@@H](C)CO)C(=O)c2c(c3ccccc3n2C)-c2ccccc2CO[C@@H]1CN(C)C(=O)Nc1cccc(Cl)c1Cl,inactive
4,C[C@H]1CN([C@@H](C)CO)C(=O)CCCn2nncc2CO[C@@H]1CN(C)C(=O)Nc1ccc(N2CCCCC2)cc1,inactive
5,OC[C@H]1CC[C@@H]2O[C@H](CCc3ccc(-c4ccc(F)cc4)cc3)[C@H](n3cc(C4CC4)nn3)C[C@@H]2O1,inactive
6,OC[C@@H]1CC[C@@H]2O[C@H](CCc3ccc(-c4ccccc4)cc3)[C@H](n3cc(-c4ccccc4)nn3)C[C@@H]2O1,inactive
7,O=C(C[C@@H]1CC[C@@H]2[C@H](COC[C@@H](O)CN2S(=O)(=O)c2ccccc2)O1)NCc1ccc(-c2ccccc2)cc1,inactive
8,N#Cc1cccc(-c2ccc(C3[C@@H]4CN(C(=O)C5CC5)C[C@H]3N4)cc2)c1 (some centres undefined),inactive
9,COc1cccc(CN2C[C@@H]3N[C@H](C2)C3c2ccc(-c3ccncc3)cc2)c1 (some centres undefined),inactive
10,COc1ccc(NC(=O)Nc2cccc3c2O[C@H](CN(C)C(=O)Nc2cccc4ccccc24)[C@H](C)CN([C@@H](C)CO)C3=O)cc1,inactive
11,CC(C)NC(=O)N1[C@@H](CO)[C@@H](c2ccccc2)C12CN(Cc1ccc(F)cc1)C2,inactive
12,CO[C@@H]1CN(C)C(=O)c2cc(NC(=O)Cc3ccccc3)ccc2OC[C@H](C)N(C(=O)c2ccccc2F)C[C@@H]1C,inactive
13,CCCC(=O)N1CC2(C1)CN(Cc1ccc(Cl)cc1)[C@H](CO)c1[nH]c3cc(OC)ccc3c12,inactive
14,COc1ccc(C#Cc2cccc(-c3nc(C(=O)N[C@@H]4CCN(Cc5ccccc5)C4)cc4c3[C@@H](CCO)N(S(=O)C(C)(C)C)C4)c2)cc1OC (some centres undefined),inactive
15,C[C@H](CO)N1C[C@H](C)[C@H](CN(C)S(=O)(=O)c2ccccc2F)OCc2ccccc2-c2c(n(C)c3ccccc23)C1=O,inactive
16,COc1cccc(-c2ccc([C@@H]3[C@H](CO)N4CCCCN(C(=O)c5ccc(F)cc5)C[C@@H]34)cc2)c1,inactive
17,COc1ccc2c3c([nH]c2c1)[C@@H](CO)N(Cc1ccccc1F)CC31CN(C(=O)C2CCCC2)C1,inactive
18,COc1ccc(NC(=O)N(C)C[C@H]2OCc3ccccc3-c3c(n(C)c4ccccc34)C(=O)N([C@H](C)CO)C[C@@H]2C)c(OC)c1,inactive
19,CC(C)c1cn([C@H]2C[C@@H]3O[C@H](CO)CC[C@@H]3O[C@@H]2CCc2ccc(C#CC3(O)CCCC3)cc2)nn1,inactive
20,COCC(=O)Nc1ccc2c(c1)OC[C@@H](C)N(C(=O)NC(C)C)C[C@@H](C)[C@@H](OC)CN(C)C2=O,inactive
21,N#C[C@@H]1[C@@H](c2ccccc2-c2ccccc2F)[C@@H](CO)N1C(=O)C1CCOCC1,inactive
22,COc1ccc(-c2ccc3c(c2)[C@@H]2[C@@H](CCN2Cc2ccncc2)[C@@H](CO)N3)cc1,inactive

row,Compound,outcome
1,CO[C@@H]1CN(C)C(=O)c2ccc(NC(=O)Nc3ccc(F)cc3)cc2OC[C@@H](C)N(C(=O)c2ccc(F)cc2)C[C@H]1C,inactive
2,CC(C)CC#Cc1ccc([C@H]2[C@@H](CO)N3C(=O)CN(C(=O)Cc4ccccc4)C[C@H]23)cc1,inactive
3,C[C@H](CO)N1C[C@H](C)[C@@H](CN(C)C(=O)Nc2ccc(-c3ccccc3)cc2)OCc2ccccc2-c2c(n(C)c3ccccc23)C1=O,inactive
4,COc1ccc2c3c([nH]c2c1)[C@H](CO)N(Cc1ccccc1Cl)CC31CCN(C(C)=O)CC1,inactive
5,C[C@@H]1CN([C@H](C)CO)C(=O)c2cc(C#Cc3ccccc3F)cnc2O[C@H]1CN(C)C(=O)c1ccc2c(c1)OCO2,inactive
6,COc1ccc(-c2ccccc2[C@H]2[C@@H](C#N)N(C(=O)C3CCCC3)[C@H]2CO)cc1,inactive
7,CN1c2ccc(C3=CCCCC3)cc2[C@H]2[C@H](CCN2C(=O)C2CC2)[C@@H]1CO,inactive
8,COC(=O)c1ccc(CN2CC(=O)N3[C@H](CO)[C@@H](c4ccc(-c5ccccc5F)cc4)[C@H]3C2)cc1,inactive
9,CC(C)NC(=O)N1CCCCN2[C@H](CO)[C@@H](c3ccc(C#C[C@H](C)O)cc3)[C@@H]2C1,inactive
10,CCC(=O)N1CCC2(CC1)CN(C(=O)Nc1ccc(F)cc1)[C@@H](CO)c1c2c2ccc(OC)cc2n1C,inactive
11,C[C@H]1CN([C@@H](C)CO)C(=O)c2cc(NC(=O)Cc3cn(C)c4ccccc34)ccc2O[C@H]1CN(C)S(=O)(=O)c1cccs1,inactive
12,C[C@@H]1CN([C@H](C)CO)S(=O)(=O)c2ccc(-c3ccncc3)cc2O[C@@H]1CN(C)Cc1ccc(Oc2ccccc2)cc1,inactive
13,C[C@@H]1CN([C@H](C)CO)C(=O)c2cccc(NC(=O)Nc3cccc4ccccc34)c2O[C@@H]1CN(C)C(=O)Nc1ccc(F)cc1,inactive
14,C/C=C/c1ccc2c(c1)[C@H]1[C@H](CCN1C(=O)c1cccc(F)c1)[C@H](CO)N2,inactive
15,O=C(O)C[C@@H]1C[C@@H]2c3cc(NS(=O)(=O)c4ccccc4)ccc3O[C@@H]2[C@H](CO)O1,inactive
16,C[C@@H](NC(=O)C[C@H]1C[C@@H]2c3cc(NS(=O)(=O)c4ccc(F)cc4)ccc3O[C@@H]2[C@H](CO)O1)c1ccccc1,inactive
17,CCS(=O)(=O)N1CCC2(CC1)CN(Cc1ccc3c(c1)OCO3)[C@@H](CO)c1[nH]c3cc(OC)ccc3c12,inactive
18,CCCNC(=O)N1[C@H](C#N)[C@H](c2ccc(C#Cc3cccc(F)c3)cc2)[C@H]1CO,inactive
19,O=C(Cc1ccncc1)N1CC[C@@H]2[C@@H](CO)Nc3ccc(-c4cccc(F)c4)cc3[C@@H]21,inactive
20,N#Cc1cccc(-c2ccc3c(c2)[C@H]2[C@H](CCN2Cc2ccncc2)[C@@H](CO)N3)c1,inactive
21,N#Cc1cccc(-c2ccc3c(c2)[C@@H]2[C@@H](CCN2Cc2cncnc2)[C@H](CO)N3)c1,inactive
22,O=C(C1CCCC1)N1CC[C@@H]2[C@H]1c1cc(-c3cccc(F)c3)ccc1N[C@@H]2CO,inactive

# Source: PubChem BioAssay AID1159577 (Broad Institute, 2015)
